Laboratory results: PubChem BioAssay (NCATS)
“And” between values parts separate entries of the source, which are not always exact repeats. Identical values can stand only once. Records with an inconclusive call do not appear. The source made the active and inactive calls. Unless noted, calls come from the whole dose curve; as a rule, active = well fitted curve in the direction sought with a large enough effect; inconclusive = small, poorly fitted or top-dose-only effect, or another doubt; inactive = no such curve, though single readings can be large; an effect the other way counts as inactive or inconclusive.

Tests used:
[1] = biological target: Glucocorticoid receptor (Homo sapiens) (UniProt P04150); assay: GR-GFP Redistribution (AID 450;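 active = compounds whose dose series gives a full or clear partial fitted curve of increased nuclear translocation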; note: potency is the fitted concentration of half-maximal effect); conditions: U2OS GR-GFP nuclear translocation, laser cytometry, 2 h
Sequence of Glucocorticoid receptor (Homo sapiens) (P04150 whole entry, looked up, the tested form may be a part): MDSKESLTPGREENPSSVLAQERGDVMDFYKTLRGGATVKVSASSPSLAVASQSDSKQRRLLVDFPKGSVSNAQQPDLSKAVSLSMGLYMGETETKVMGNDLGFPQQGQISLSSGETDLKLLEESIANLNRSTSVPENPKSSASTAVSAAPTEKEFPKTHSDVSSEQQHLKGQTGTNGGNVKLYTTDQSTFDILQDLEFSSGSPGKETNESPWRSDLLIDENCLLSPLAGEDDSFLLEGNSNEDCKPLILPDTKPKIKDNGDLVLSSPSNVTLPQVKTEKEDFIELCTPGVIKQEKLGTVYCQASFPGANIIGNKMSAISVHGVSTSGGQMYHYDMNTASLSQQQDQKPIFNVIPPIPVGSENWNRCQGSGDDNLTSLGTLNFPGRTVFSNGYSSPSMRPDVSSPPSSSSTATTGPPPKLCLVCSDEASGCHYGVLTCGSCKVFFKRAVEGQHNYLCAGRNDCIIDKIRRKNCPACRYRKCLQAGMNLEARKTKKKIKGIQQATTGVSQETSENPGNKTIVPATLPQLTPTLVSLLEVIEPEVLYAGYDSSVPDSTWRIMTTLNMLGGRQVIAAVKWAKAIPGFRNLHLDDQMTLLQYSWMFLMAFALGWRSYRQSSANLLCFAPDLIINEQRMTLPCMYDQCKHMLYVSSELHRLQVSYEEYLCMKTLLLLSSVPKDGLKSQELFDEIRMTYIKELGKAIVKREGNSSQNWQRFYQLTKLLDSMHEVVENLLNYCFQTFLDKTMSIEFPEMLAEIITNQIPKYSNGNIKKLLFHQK

[2] = biological target: Glucocorticoid receptor (Homo sapiens) (UniProt P04150); assay: GR-EFC Redistribution (AID 451; calls by dose curve; note: potency is the fitted concentration of half-maximal effect); conditions: CHO-K1 GR-EFC translocation, beta-gal luminescence, 2 h
Procedure, shortened: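 Translocation of GR-ED fusion to nuclear EA restores b-gal, read by luminescence after 1 h room-temperature detection. Engineered CHO-K1 biosensor cells, 1,000/well, exposed 2 h at 37 C to titrations up to 46 uM final.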

[3] = biological target: 3',5'-cyclic-AMP phosphodiesterase 4B (Homo sapiens) (UniProt Q07343); assay: qHTS Assay for Inhibitors of PDE-IV (AID 607; active = well fitted activation curve with a large enough effect in the main read-out, with a control signal flat, not every such curve was filed as active; note: % of control where 0% means no effect); conditions: HEK293 ACTOne CNG channel cells, membrane potential fluorescence; series mostly up to 22.9 µM
Sequence of 3',5'-cyclic-AMP phosphodiesterase 4B (Homo sapiens) (Q07343 whole entry, looked up): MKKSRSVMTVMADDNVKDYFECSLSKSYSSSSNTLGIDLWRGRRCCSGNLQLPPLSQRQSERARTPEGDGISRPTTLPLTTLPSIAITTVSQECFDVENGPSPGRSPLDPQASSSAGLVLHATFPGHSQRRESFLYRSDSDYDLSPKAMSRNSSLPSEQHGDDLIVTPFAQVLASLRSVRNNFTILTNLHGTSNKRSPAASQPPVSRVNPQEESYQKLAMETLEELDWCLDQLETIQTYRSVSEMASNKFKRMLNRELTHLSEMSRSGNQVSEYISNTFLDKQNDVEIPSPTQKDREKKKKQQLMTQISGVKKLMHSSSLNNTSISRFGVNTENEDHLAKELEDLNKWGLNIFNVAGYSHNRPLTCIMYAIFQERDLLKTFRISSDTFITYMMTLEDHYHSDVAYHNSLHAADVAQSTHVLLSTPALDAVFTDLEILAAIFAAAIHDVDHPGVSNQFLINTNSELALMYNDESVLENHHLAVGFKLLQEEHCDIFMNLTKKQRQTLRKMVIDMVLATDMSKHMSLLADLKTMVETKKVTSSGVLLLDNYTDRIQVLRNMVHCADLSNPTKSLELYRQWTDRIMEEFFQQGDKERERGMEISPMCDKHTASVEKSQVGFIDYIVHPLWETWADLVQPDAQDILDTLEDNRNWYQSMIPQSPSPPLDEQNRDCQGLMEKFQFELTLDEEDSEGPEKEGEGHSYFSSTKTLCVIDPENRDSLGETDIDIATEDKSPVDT
Procedure, shortened: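 HEK293 ACTOne cells with CNG channel (1000/well), endogenous PDE4; membrane potential dye, compounds up to 22.9 uM final. Fluorescence Ex 535/Em 590; RO 20-1724 (100 uM final) as reference.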

[4] = biological target: Guanine nucleotide-binding protein G(i) subunit alpha-1 (Homo sapiens) (UniProt P63096); assay: qHTS Assay for Inhibitors of RGS12 GoLoco Motif Activity (Green Fluorophore) (AID 879); conditions: Galphai1/FITC-RGS12 GoLoco peptide, fluorescence polarization; series mostly up to 57.1 µM;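 note: 0% = labeled peptide with Gαi1 and full inhibition = labeled peptide alone without protein; negative values mean loss of peptide binding seen as reduced polarization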
Sequence of Guanine nucleotide-binding protein G(i) subunit alpha-1 (Homo sapiens) (P63096 whole entry, looked up): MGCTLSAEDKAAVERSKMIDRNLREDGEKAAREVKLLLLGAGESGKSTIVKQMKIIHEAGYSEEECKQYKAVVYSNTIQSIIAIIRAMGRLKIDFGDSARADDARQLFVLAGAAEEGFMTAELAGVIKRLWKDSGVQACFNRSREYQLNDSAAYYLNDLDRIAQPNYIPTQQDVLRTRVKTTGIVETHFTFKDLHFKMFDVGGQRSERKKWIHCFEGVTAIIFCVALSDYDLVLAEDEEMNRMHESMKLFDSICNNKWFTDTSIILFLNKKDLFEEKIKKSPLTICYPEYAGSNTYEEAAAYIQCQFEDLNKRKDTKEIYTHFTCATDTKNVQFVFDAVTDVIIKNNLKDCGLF
Procedure, shortened: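 A drop in FITC polarization marked displacement of the FITC-tagged RGS12 GoLoco peptide (10 nM) from Gαi1 (50 nM). Compounds were incubated 10 min at room temperature in Tris pH 7.5 buffer containing 150 mM NaCl, 0.1 mM GDP and 0.05% NP40; unlabeled peptide titration served as control.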

[5] = biological target: Cytochrome P450 3A4 (Homo sapiens) (UniProt P08684); assay: qHTS Assay for Activators of Cytochrome P450 3A4 (AID 885); conditions: recombinant CYP3A4, Luciferin-PPXE luminescence, 60 min; series mostly up to 57.1 µM; note: nearly all actives have a fitted effect of over 65% in size
Sequence of Cytochrome P450 3A4 (Homo sapiens) (P08684 whole entry, looked up): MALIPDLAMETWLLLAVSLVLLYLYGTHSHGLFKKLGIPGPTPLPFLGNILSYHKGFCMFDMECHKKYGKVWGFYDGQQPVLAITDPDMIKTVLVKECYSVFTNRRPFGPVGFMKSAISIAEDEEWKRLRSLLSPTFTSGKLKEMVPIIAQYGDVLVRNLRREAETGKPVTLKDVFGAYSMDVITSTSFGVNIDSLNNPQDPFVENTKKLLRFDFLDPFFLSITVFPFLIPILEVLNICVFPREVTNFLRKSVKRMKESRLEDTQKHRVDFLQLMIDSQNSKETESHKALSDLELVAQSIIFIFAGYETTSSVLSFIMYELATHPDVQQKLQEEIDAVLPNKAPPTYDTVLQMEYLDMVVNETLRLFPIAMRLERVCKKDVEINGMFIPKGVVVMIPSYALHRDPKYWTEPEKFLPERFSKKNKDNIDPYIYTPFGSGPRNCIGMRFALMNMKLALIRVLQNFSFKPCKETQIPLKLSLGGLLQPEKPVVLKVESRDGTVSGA
Procedure, shortened: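 Human CYP3A4 dealkylates Luciferin-PPXE to luciferin, which luciferase detection converts to light. Substrate was at its KM (25uM), buffer 200mM KPO4, reaction 60 min at RT.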

[6] = qHTS Assay for Lipid Storage Modulators (AID 1519; calls by dose curve; note: potency is the fitted concentration of half-maximal effect); conditions: Drosophila S3 cells, BODIPY lipid droplet/cell ratio, laser cytometry, cells loaded with oleic acid; for activity change, negative = inhibition: at 57.5 µM (top of the series)
Procedure, shortened: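 Cells seeded at 5,000 per well were treated with compounds over a concentration series and loaded with oleic acid (400 uM, as added). Lipid droplet fluorescence (488 nm excitation, 500-530 nm channel) was read by laser-scanning cytometry and normalized to 20 uM Triacsin C.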

[7] = biological target: DNA dC->dU-editing enzyme APOBEC-3G (Homo sapiens) (UniProt Q9HC16); assay: qHTS for inhibitors of Vif-A3G interactions: Validation (AID 588379); conditions: Vif-A3G protein interaction assay; series mostly up to 46.1 µM; note: 0% is about no effect
Sequence of DNA dC->dU-editing enzyme APOBEC-3G (Homo sapiens) (Q9HC16 whole entry, looked up): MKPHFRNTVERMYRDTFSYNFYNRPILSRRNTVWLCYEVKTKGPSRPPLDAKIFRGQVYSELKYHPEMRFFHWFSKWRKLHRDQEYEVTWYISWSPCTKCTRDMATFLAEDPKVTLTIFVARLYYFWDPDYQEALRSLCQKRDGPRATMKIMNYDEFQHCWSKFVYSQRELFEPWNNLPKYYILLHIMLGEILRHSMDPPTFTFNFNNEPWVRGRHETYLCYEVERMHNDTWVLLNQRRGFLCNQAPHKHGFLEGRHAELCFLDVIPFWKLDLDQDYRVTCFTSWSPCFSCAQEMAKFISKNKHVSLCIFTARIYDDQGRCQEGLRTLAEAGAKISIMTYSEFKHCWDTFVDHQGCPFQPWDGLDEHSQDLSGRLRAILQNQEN
Procedure, shortened: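 Yellow fluorescence (Ex 488, Em 500-530) of Vif-coexpressing HeLa A3G-eYFP cells, scanned by Acumen cytometer, reports blocked A3G degradation. Cells plated at 700/well overnight at 37 deg C before compound addition, then a further overnight compound incubation at 37 deg C.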

[8] = tested on: Zika virus NS2B-NS3 protease; assay: Primary screen GU AMC qHTS for Zika virus inhibitors (AID 1347154); conditions: Zika NS2B-NS3 unlinked protease, AMC fluorogenic substrate; series mostly up to 54.1 µM;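 note: 0% = no-inhibitor control and -100% = no-enzyme control; nearly all actives have a fitted effect of over 70% in size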
Procedure, shortened: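 Fluorogenic AMC-substrate cleavage by noncovalent NS2B-NS3 protease complex (25 nM, pH 8.0 Tris buffer with Tween 20) followed for 15 minutes at room temperature (~20% conversion). Percent inhibition from ex340/em450 signal change, fitted by 4-parameter Hill equation.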

[9] = Primary qHTS for small molecule stabilizers of the endoplasmic reticulum resident proteome: Secreted ER Calcium Modulated Protein (SERCaMP) assay (AID 1508630); conditions: SH-SY5Y GLuc-SERCaMP (Gaussia luciferase released on ER calcium loss) secretion, thapsigargin, luminescence; series mostly up to 38.4 µM; note: % is set by controls: 0 for no effect and ±100 for the full control effect
Procedure, shortened: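 The SH-SY5Y reporter protocol was run at 3 concentrations up to 38.3 uM (primary) or 11 concentrations (follow-up): 16 h compound, 100 nM thapsigargin for 4 h, then extracellular luciferase luminescence.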

[10] = biological target: Mitogen-activated protein kinase 10 (Mus musculus) (UniProt Q61831); assay: JNK3 AlphaScreen Assay (AID 530; active = well fitted curve in either direction with a large enough effect, not every such curve was filed as active;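 note: kinase came from lysate of stimulated human HepG2 cells; signal reports phosphorylation of biotinylated GST-cJun 1-79 at Ser73 with 10 µM ATP; % is set by controls: 0 for no effect and ±100 for the full control effect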); conditions: JNK3 lysate, c-Jun phosphorylation; series mostly up to 57.1 µM
Procedure, shortened: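 Kinase buffer: 20 mM Tris-HCl pH 7.6, 10 mM MgCl2, 1 mM DTT, 0.1 mM Na3VO4, 0.01% Tween-20; ATP 10 uM. Substrate biotin-GST-cJun(1-79), enzyme from activated HepG2 lysates. Detection by Ser73 phospho-antibody AlphaScreen.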

[11] = biological target: Ubiquitin carboxyl-terminal hydrolase 1 (Homo sapiens) (UniProt O94782); assay: Inhibitors of USP1/UAF1: Pilot qHTS (AID 504865); conditions: purified USP1/UAF1, Ub-rhodamine cleavage fluorescence; series mostly up to 114 µM;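 note: rhodamine fluorescence freed from ubiquitin-rhodamine substrate followed over time; top concentration of the series differs between compounds; % is set by controls: 0 for no effect and ±100 for the full control effect; nearly all actives have a fitted effect of over 35% in size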
Procedure, shortened: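 In 50mM HEPES pH 7.8 containing 0.5mM EDTA, 1mM TCEP, 0.1 mg/ml BSA and 0.01% Tween-20, 1nM USP1/UAF1 is exposed to compound for 15 min, then Ub-Rho (150nM final) is added and fluorescence is read over time.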

[12] = biological target: Cytochrome P450 3A4 (Homo sapiens) (UniProt P08684); assay: qHTS Assay for Inhibitors and Substrates of Cytochrome P450 3A4 (AID 884); conditions: recombinant CYP3A4, Luciferin-PPXE luminescence; series mostly up to 57.1 µM; note: nearly all actives have a fitted effect of over 50% in size; note: potency is the fitted concentration of half-maximal effect
Procedure, shortened: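 Luminescent readout of luciferin produced by CYP3A4 (20 nM) dealkylation of Luciferin-PPXE, 25 uM (its KM). NADPH-driven reaction ran 60 min at RT after 10 min compound preincubation; data scaled to 57 uM ketoconazole as 100% inhibition.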

[13] = AP1 Signaling Pathway (AID 357; active = well fitted curve in either direction with a large enough effect, not every such curve was filed as active;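 note: ME-180 reporter cells stimulated with EGF at its EC50 level; % is set by controls: 0 for no effect and ±100 for the full control effect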); conditions: ME-180 AP-1-bla reporter, EGF-induced, beta-lactamase ratio, 5 h
Procedure, shortened: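 Modulation of EGF-driven AP-1 transcription was assessed with a beta-lactamase reporter in ME-180 cells. Compound and EC50 EGF were co-incubated 5 hours at 37 °C before 2.5-hour CCF4 loading at room temperature and dual-emission reading.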

[14] = NFAT Signaling Pathway (AID 444; active = well fitted curve in either direction with a large enough effect, not every such curve was filed as active;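 note: carbachol stimulus at about its EC50 of 1 µM final; % is set by controls: 0 for no effect and ±100 for the full control effect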); conditions: Jurkat NFAT-bla M1, carbachol, beta-lactamase ratio, 5 h
Procedure, shortened: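 Read-out: CCF4 FRET ratio (460 nm/530 nm) after 1 h RT dye loading, used for %activity and AC50 from titration series. Cells: Jurkat NFAT-β-lactamase/M1 line, treated with compound plus 1 uM carbachol for 5 h, 37 °C.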

[15] = Stat Signaling Pathway (AID 446; active = well fitted curve in either direction with a large enough effect, not every such curve was filed as active); conditions: ME-180 (cervical carcinoma) SIE beta-lactamase reporter, IL-6 stimulated, 5 h
Procedure, shortened: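 Normalization used AC90 stimulation (300 pM IL-6) and AC90 inhibition (125 nM pan-JAK inhibitor at 40 pM IL-6). The underlying signal is SIE-driven beta-lactamase in ME-180 cells after 5 h IL-6 exposure with compound.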

[16] = biological target: Cytochrome P450 2C9 (Homo sapiens) (UniProt P11712); assay: qHTS Assay for Inhibitors and Substrates of Cytochrome P450 2C9 (AID 883); conditions: recombinant CYP2C9, luciferin-H luminescence, 60 min; series mostly up to 57.1 µM; note: nearly all actives have a fitted effect of over 60% in size; note: potency is the fitted concentration of half-maximal effect
Sequence of Cytochrome P450 2C9 (Homo sapiens) (P11712 whole entry, looked up): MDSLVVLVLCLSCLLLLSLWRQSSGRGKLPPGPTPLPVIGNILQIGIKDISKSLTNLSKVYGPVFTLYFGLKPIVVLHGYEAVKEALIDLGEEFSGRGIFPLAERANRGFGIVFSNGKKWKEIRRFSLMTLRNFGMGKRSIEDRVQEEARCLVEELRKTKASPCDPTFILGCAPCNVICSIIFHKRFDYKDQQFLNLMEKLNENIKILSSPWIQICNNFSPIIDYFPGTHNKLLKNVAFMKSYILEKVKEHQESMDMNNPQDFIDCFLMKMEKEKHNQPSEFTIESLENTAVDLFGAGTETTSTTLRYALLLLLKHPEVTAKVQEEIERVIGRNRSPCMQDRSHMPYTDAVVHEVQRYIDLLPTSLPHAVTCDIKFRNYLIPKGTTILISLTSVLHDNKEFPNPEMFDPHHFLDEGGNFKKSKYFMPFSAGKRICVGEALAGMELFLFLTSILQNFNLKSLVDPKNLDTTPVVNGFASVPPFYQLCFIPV
Procedure, shortened: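 Turnover of Luciferin-H (100uM, KM) by 10nM human CYP2C9 was measured over 60 min at 37C with NADPH regeneration; inhibitors and some substrates reduce luminescence. Data normalized to sulphaphenazole 57uM.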

[17] = biological target: Cytochrome P450 2C19 (Homo sapiens) (UniProt P33261); assay: qHTS Assay for Inhibitors and Substrates of Cytochrome P450 2C19 (AID 899); conditions: recombinant CYP2C19, luciferin-H EGE luminescence; series mostly up to 57.1 µM; note: nearly all actives have a fitted effect of over 60% in size; note: potency is the fitted concentration of half-maximal effect
Sequence of Cytochrome P450 2C19 (Homo sapiens) (P33261 whole entry, looked up): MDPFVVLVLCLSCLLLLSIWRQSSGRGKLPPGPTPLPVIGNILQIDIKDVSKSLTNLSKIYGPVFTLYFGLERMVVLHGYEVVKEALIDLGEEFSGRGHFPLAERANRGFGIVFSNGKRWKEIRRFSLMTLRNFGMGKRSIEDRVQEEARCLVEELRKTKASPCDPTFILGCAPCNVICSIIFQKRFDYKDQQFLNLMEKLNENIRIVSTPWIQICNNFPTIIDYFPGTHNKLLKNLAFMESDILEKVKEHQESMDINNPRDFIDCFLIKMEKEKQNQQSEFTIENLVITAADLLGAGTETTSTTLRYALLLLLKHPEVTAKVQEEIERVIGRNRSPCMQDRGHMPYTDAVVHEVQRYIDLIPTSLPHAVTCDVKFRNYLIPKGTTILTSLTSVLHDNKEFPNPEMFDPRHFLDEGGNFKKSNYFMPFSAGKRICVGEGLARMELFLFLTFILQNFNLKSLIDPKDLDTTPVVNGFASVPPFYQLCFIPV
Procedure, shortened: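 Reactions contain 5nM enzyme, 10uM Luciferin-H EGE (KM) and 50mM KPO4; compound preincubates 10 min at 37C, NADPH regeneration starts turnover for 60 min. Luminescence after detection reagent gives activity.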

[18] = biological target: Rap guanine nucleotide exchange factor 3 (Homo sapiens) (UniProt O95398); assay: Confirmatory qHTS for agonist of cAMP-regulated guanine nucleotide exchange factor 3 (EPAC1) (AID 1645881); conditions: EPAC1 Rap1B BODIPY-GDP exchange fluorescence, 100% = cAMP control response; series mostly up to 154 µM;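 note: EPAC1 catalysed release of BODIPY-GDP from Rap1B seen as fluorescence loss; nearly all actives have a fitted effect of over 75% in size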
Sequence of Rap guanine nucleotide exchange factor 3 (Homo sapiens) (O95398 whole entry, looked up): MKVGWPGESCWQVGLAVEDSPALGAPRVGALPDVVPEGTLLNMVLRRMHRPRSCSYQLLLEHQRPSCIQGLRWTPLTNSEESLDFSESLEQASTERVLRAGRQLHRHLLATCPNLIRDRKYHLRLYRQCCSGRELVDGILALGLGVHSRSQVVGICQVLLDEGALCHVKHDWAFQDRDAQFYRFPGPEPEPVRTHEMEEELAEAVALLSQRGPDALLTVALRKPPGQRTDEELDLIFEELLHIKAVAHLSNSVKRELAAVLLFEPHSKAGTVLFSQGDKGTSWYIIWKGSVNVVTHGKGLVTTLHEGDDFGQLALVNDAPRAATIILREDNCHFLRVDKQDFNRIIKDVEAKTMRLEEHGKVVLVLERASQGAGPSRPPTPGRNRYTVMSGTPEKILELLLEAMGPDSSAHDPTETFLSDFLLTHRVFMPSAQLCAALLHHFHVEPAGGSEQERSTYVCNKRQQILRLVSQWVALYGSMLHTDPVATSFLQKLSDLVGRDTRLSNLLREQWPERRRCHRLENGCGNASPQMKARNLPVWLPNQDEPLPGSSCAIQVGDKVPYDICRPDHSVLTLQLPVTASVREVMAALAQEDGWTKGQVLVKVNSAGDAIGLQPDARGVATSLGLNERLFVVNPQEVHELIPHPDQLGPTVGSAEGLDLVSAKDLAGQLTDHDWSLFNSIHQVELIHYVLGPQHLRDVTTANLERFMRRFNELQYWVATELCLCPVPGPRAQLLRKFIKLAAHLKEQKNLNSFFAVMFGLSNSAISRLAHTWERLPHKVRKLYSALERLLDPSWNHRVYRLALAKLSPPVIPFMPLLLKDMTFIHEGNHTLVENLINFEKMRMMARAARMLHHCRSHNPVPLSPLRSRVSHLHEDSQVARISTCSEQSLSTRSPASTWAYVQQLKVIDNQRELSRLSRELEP

[19] = biological target: Cytochrome P450 1A2 (Homo sapiens) (UniProt P05177); assay: p450-cyp1a2 (AID 410; calls by dose curve; note: potency is the fitted concentration of half-maximal effect); conditions: recombinant CYP1A2, luciferin-ME demethylation, luminescence; series mostly up to 57 µM
Procedure, shortened: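 Read-out is luminescence from luciferin produced by CYP1A2 demethylation of Luciferin-ME (100uM, at Km). Detection reagent stopped the 60 min NADPH-dependent reaction; signals were normalized to 57 uM furafylline.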

[20] = biological target: Cytochrome P450 2D6 (Homo sapiens) (UniProt P10635); assay: qHTS Assay for Inhibitors and Substrates of Cytochrome P450 2D6 (AID 891); conditions: recombinant CYP2D6, luciferin-ME EGE luminescence; series mostly up to 57.1 µM;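 note: luciferin methyl ether substrate demethylated by CYP2D6 with NADPH regeneration; % is set by controls: 0 for no effect and ±100 for the full control effect; nearly all actives have a fitted effect of over 60% in size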
Procedure, shortened: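 Luminescent read-out of luciferin formed by 5 nM human CYP2D6 demethylating 30 uM Luciferin-ME EGE (Km level) over 60 min at room temperature after NADPH regeneration addition. Data normalized to full inhibition by 1.43 uM quinidine.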

[21] = measured here: cell count channel max response
[22] = measured here: lipid channel max response

CC(C)(C)c1ccc(S(=O)(=O)/C=C\C#N)cc1
5.78%: max response [6, 21]
-82.4%: max response [6, 22]
active: Potency [6] 31.6 µM
inactive: Potency [1] > 46 µM | Potency [2] > 46 µM | Potency [3] | outcome [4] | Potency [5] | Potency [7] | Potency [8] | Potency [9]

CC(=O)OCCNC(=O)c1cccnc1
27.8%: max response [6, 22]
inactive: Potency [1] > 46 µM | Potency [2] > 46 µM | Potency [10] | Potency [5] | activity change, negative = inhibition [6] 8.28% | Potency [11] | Potency [7] | Potency [8] | Potency [9]
15.6%: max response [6, 21]

N[C@@H](CCCP(=O)(O)O)C(=O)O
inactive: Potency [1] > 46 µM | Potency [2] > 46 µM | Potency [10] | Potency [3] | activity change, negative = inhibition [6] -1.39% | Potency [7] | Potency [8] | Potency [9]
15.6%: max response [6, 21]
17.3%: max response [6, 22]

CC(C)=CCC/C(C)=C/CC/C(C)=C/CC/C(C)=C/CO
inactive: Potency [12] | activity change, negative = inhibition [6] 7.37% | Potency [11] | Potency [8] | Potency [9]
9.56%: max response [6, 21]
21.5%: max response [6, 22]

Cc1ccc(NC2=CC(=O)c3sc(C)nc3C2=O)cc1
inactive: Potency [8] | Potency [9]

COc1cc(CNC(=O)CCCC/C=C\C(C)C)ccc1O
active: Potency [16] 2 µM and 1.26 µM | Potency [12] 3.98 µM | Potency [17] 7.94 µM and 6.31 µM
inactive: activity change, negative = inhibition ([13]; at 17.2 µM (top of the series)) 7.68% | activity change, negative = inhibition ([14]; at 17.2 µM (top of the series)) -1.65% | activity, negative = inhibition ([15]; at 17.2 µM (top of the series)) -15.5% | Potency [1] > 20.6 µM and > 46 µM | Potency [2] > 20.6 µM and > 46 µM | Potency [10] | Potency [3] | Potency [5] | Potency [7] | Potency [8] | Potency [9] | outcome [18]

N[C@H](Cc1ccc(Cl)cc1)C(=O)O
inactive: activity change, negative = inhibition ([13]; at 38 µM (top of the series)) 25.5% | activity change, negative = inhibition ([14]; at 38 µM (top of the series)) 7.18% | activity, negative = inhibition ([15]; at 38 µM (top of the series)) -4.9% | Potency [1] > 46 µM | Potency [2] > 46 µM | Potency [10] | Potency [3] | outcome [4] | Potency [16] | Potency [5] | Potency [20] | Potency [17] | Potency [7] | Potency [8] | Potency [9]
active: Potency [19] 31.6 µM

NCCC[C@@H](N)C(=O)O
inactive: activity change, negative = inhibition ([13]; at 7.69 µM (top of the series)) -2% | activity change, negative = inhibition ([14]; at 7.69 µM (top of the series)) -0.481% | activity, negative = inhibition ([15]; at 7.69 µM (top of the series)) 1.44% | activity change, negative = inhibition [10] 6.02% [at 11.4 µM] | Potency [3] | Potency [8] | Potency [9]

C[C@H]1C=C2C=C[C@H](C)[C@H](CC[C@@H]3C[C@@H](O)CC(=O)O3)[C@H]2[C@@H](OC(=O)[C@@H](C)CCO)C1
inactive: Potency [2] > 46 µM | Potency [10] | Potency [5] | Potency [7] | Potency [8] | Potency [9] | outcome [18]
active: Potency [19] 31.6 µM
